Bioassay records (PubChem)
HCMV antiviral – inhibitors of human cytomegalovirus | HFF cells, HCMV-luciferase reporter, 72 h; hits give low values | activity change, negative = inhibition, % at 57.5 µM | hit rate 4.5% among 410,000; in the data active = activity change below about -60%; inconclusive = no clear call, values can overlap the other calls; inactive = above about -39%; note: % is set by controls: 0 for no effect and ±100 for the full control effect
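After 16 h attachment at 37C, HFF cells received test compound and HCMV-luciferase (1 PFU/cell); reporter luminescence read 72 h later, data normalized against buffer-only and known inhibitor Salinomycin.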
LASV entry inh – blocks Lassa virus binding to or entry into cells. Lassa virus pseudotype entry inhibition, cell reporter. Potency, µM (series often up to 37.9 µM), for inactives: top-dose activity change, negative = inhibition, hits mostly inhibitors. hit rate 1.2% among 300,000. AID 540256; calls by dose curve; tested in HEK293 cells; note: potency is the fitted concentration of half-maximal effect; % is set by controls: 0 for no effect and ±100 for the full control effect; nearly all actives have a fitted effect of over 50% in size
HCV inhibitor – HCV inhibition. Huh7.5.1 HCVcc-Cre infection, luciferase reporter, 44 h. Potency, µM (doses to about 41.8 µM), without a hit: at the top dose activity change, negative = inhibition, usual class: inhibitors. hit rate 3.4% among 340,000; active = well fitted inhibition curve with a large enough effect; inconclusive = small, poorly fitted or top-dose-only effect, or another doubt; inactive = no such curve, though single readings can be large or run the other way; note: potency is the fitted concentration of half-maximal effect; % is set by controls: 0 for no effect and ±100 for the full control effect
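Infectious HCV cell culture screen: compound-treated cells (1,000/well, pre-plated 4 h) are infected with HCVcc-Cre at roughly 0.5 moi and grown 44 h. Infection is quantified by luciferase signal after 15 min substrate incubation at room temperature.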
Marburg entry inh – inhibitors of Marburg virus binding or cell entry; Marburg virus pseudotyped entry inhibition, cell reporter; hit rate 1.8% among 300,000; Potency, µM (series often up to 37.8 µM), inactives show top-dose activity change, negative = inhibition, most hits filed as inhibitors; calls by dose curve; tested in HEK293 cells; note: potency is the fitted concentration of half-maximal effect; % is set by controls: 0 for no effect and ±100 for the full control effect
SARS PLpro yeast – inhibitors of SARS-CoV papain-like protease in yeast | S. cerevisiae expressing SARS-CoV PLpro, growth rescue | Potency, µM (highest dose often 32.9 µM), for inactives: at the highest dose activity, positive = growth rescue, usual class: activators | hit rate 0.19% among 330,000; calls by dose curve; note: potency is the fitted concentration of half-maximal effect; 0% is about no effect; nearly all actives have a fitted effect of over 55% in size
FMDV inh – foot and mouth disease virus antiviral activity | FMDV antiviral cell-based qHTS | Potency, µM (top dose mostly 57.9 µM), for the others: at the top dose activity change, negative = inhibition, usual class: inhibitors | hit rate 1.2% among 410,000; calls by dose curve; tested in HEK293T cells; note: read-out not given here; potency is the fitted concentration of half-maximal effect; % is set by controls: 0 for no effect and ±100 for the full control effect; nearly all actives have a fitted effect of over 45% in size
Active calls of the source: *; ? = inconclusive; / = no result given; ! = not confirmed by another sample; [ ] = remark or other dose. Only some compounds are listed: those with a hit (about 8% of all), similar ones and a draw of the others.

SMILES	HCMV antiviral	LASV entry inh	HCV inhibitor	Marburg entry inh	SARS PLpro yeast	FMDV inh
CCCCOc1ccccc1NC(=O)c1scc2c1OCCO2	-28	?	13µM*	?	-10%	?
O=C(O)CCS(=O)(=O)c1nc(-c2cccs2)cc(C(F)(F)F)n1	-13	-14%	-4%	-11%	-20%	-26%
COC(=O)c1ccc(NC(=O)Nc2ccc(F)c(Cl)c2)cc1	35	0%	11µM*	4%	-18%	-48%
c1ccc(-c2cc(-c3ccncc3)nc3ccc4ccccc4c23)cc1	-29	-11%	10µM*	?	-26%	?
CCN1C/C(=C\c2cc(OC)c(OC)c(OC)c2)C2=NN(c3ccccc3)C(c3cc(OC)c(OC)c(OC)c3)C2C1 (centres undefined)	135	-4%	-9%	14%	/	-25%
Cc1ccc(C2=N/C(=C/c3cccs3)C(=O)N2Nc2ccccc2)cc1	-6	-20%	11µM*	?	-14%	-7%
CCOC(=O)c1ccc(N2CCN(c3ccccc3F)CC2)c(NC(=O)Nc2ccc(Cl)c(Cl)c2)c1	-23	?	/	/	/	25µM*
S=C(NCc1ccco1)NCc1ccco1	-38	12%	18%	8%	/	-7%
Cc1cc2c(n1-c1ccc(C(=O)NCc3cccc(Br)c3)cc1)CCC(C)C2 (centres undefined)	?	?	/	/	/	19%
COCCN1CCN(C(=O)c2cnn(-c3nccc(-c4ccccc4F)n3)c2-c2ccco2)CC1	/	/	/	/	/	0%
COc1ccccc1NC(=O)CCN1CCC(C(N)=O)CC1	4	6%[46.1 µM]	/	/	/	-11%
C/C(=N\NC(=O)c1ccc(N2CCCC2=O)cc1)c1ccc(O)cc1O	5	/	?	/	-2%	0%
Cc1cccc(N2CCN(C(=O)c3nn(C)c4c3CSc3ccccc3-4)CC2C)c1 (centres undefined)	-62*	0%[46.1 µM]	/	17%[46.1 µM]	/	-6%
CCOc1ccc(OCC)c(NS(=O)(=O)c2c(C(=O)N3CCC(C)CC3)c(C)n(C)c2C)c1	10	-10%[46.1 µM]	/	/	/	43%
O=C(CSc1nnc2scc(-c3ccc(Cl)cc3)n12)Nc1ccc(F)cc1	-23	20%[46.1 µM]	/	4%[46.1 µM]	/	-19%
C=CCc1cc(Cl)ccc1OCCCNC(C)CC (centres undefined)	?	?	13µM*	2.9µM*	-11%	?
Cc1cccc(C)c1NC(=O)CN(C)C(=O)c1cccc(S(=O)(=O)N2CCN(c3ccc(F)cc3)CC2)c1	-87*	?	?	?	-3%	?
COc1ccc(C)cc1Nc1nc(N)c2cc(OC)c(OC)cc2n1	-34	?	?	?	-1%	-27%
C=CC(=O)N=c1sc2ccccc2n1-c1ccccc1	47	?	11µM*	?	-12%	?
CC(=O)c1cccc(OCc2cc(C(=O)N(C)Cc3nccs3)no2)c1	-10	/	/	/	/	36%
Cc1cccc(NC(=S)NCCC(C)C)c1	-30	?	?	1.5µM*	-11%	113%
COCCCn1c(-c2ccc(S(=O)(=O)N3CCOCC3)cc2)csc1=Nc1ccccc1	-88*!	-3%[46.1 µM]	?	27%	10%	11µM*
Cc1cccc(N2CCN(C(=O)c3cccc(N4C(=O)C5C6C=CC(C6)C5C4=O)c3)CC2C)c1 (centres undefined)	-18	?	?	-17%[46.1 µM]	-2%	-26%
CCC(=O)NC(c1ccc(Cl)cc1Cl)c1ccc2cccnc2c1O (centres undefined)	-103*	?	2.5µM*	11µM*	1%	-6%
CN(C)c1ccc(-c2nccc(NCCN3CCOCC3)n2)cc1	/	/	/	/	/	5%
SMILES	HCMV antiviral	LASV entry inh	HCV inhibitor	Marburg entry inh	SARS PLpro yeast	FMDV inh
C=CCNC(=O)[C@H]1C=C(OC)C(=O)C[C@H]2c3ccccc3C[C@]12C	/	/	/	-22%[14.2 µM]	/	/
CCc1nc(SCC(=O)N2CCN(c3ccccc3)CC2)c2oc3ccccc3c2n1	-18	-20%	10µM*	?	5%	?
COP(=O)(OC)SCn1c(=O)oc2cc(Cl)cnc21	16	/	/	/	/	/
CN(CC(=O)Nc1cc(S(=O)(=O)N2CCCC2)ccc1Cl)Cc1ccc2c(c1)OCO2	?	/	6.3µM*	/	-10%	-20%
O=C(CSc1nnc(COc2ccc(Cl)cc2)o1)N1c2ccccc2CCc2ccccc21	-16	?	10µM*	?	-5%	0%
CC(=O)Nc1sc(N/N=C/c2ccccc2F)nc1-c1ccc(C)cc1	-1	/	13µM*	-9%	1%	74%
COc1ccc(-c2cc(-c3ccc(O)cc3)nc(N)c2C#N)cc1	0	/	-4%	/	-3%	-8%
COc1cccc(CNC(=O)c2cc3cc(C)ccc3n2C)c1	?	?	/	?	/	-8%
CCOC(=O)c1c(C)sc(-c2c(-c3ccccc3)[nH]c3[nH]c(=O)[nH]c(=O)c23)c1O	7	?	/	15%[46.1 µM]	/	?
O=S(=O)(c1ccc(NC(=S)NN=C(Cc2ccccc2)Cc2ccccc2)cc1)N1CCOCC1	-33	?	10µM*	12%[46.1 µM]	1%	0%
COC(=O)[C@@]12CCCCN1[C@H](c1ccc(-c3ccccc3)c(OC)c1)[C@H]1C(=O)N(C)C(=O)[C@H]12	-1	/	12%	/	3%	?
Cc1ccccc1-c1noc(-c2ccc(N3CCCC3)c([N+](=O)[O-])c2)n1	-69*	11%[46.1 µM]	/	5%[46.1 µM]	/	-32%
Cc1cccc(-n2ncc3c(N4CCOCC4)ncnc32)c1	30	1.6µM*	-17%	3.7µM*	-24%	-77%
Cc1cnc(-n2ncc(C(=O)N(C)C3CCOC3)c2-c2cccs2)nc1-c1ccc(F)cc1 (centres undefined)	/	/	/	/	/	36%
COc1ccc(C2C3=C(COC3=O)Oc3cc4c(cc32)OCO4)cc1OC (centres undefined)	-24	-11%	6%	-4%	/	-20%
CCOc1ccccc1C(=O)NCCCN1CCN(CCCNC(=O)c2ccccc2OCC)CC1	6	?	10µM*!	22%	1%	6%
O=C(c1ccc2c(c1)OCCO2)C1CCN(C(=O)c2ccc(F)cc2)CC1	-37	-18%	?	-2%	12%	?
O=C(CN1CCCCCC1)Nc1ccc(Br)cc1	-10	21%[14.3 µM]	/	-21%	12%	31%
Cc1onc(-c2c(Cl)cccc2Cl)c1C(=O)ONC(=O)c1cc(C(F)(F)F)cc(C(F)(F)F)c1	-99*	10%	-8%	16%	0%	?
C=CCN(C(=O)c1cccc(S(=O)(=O)N2CCN(C)CC2)c1)c1nc(-c2ccccc2)cs1	-36	?	25µM*	?	-12%	?
